The chains are these.
B1: chr4:144460044:144460045:+_ENSG00000153147_ENST00000283131|hu_mus|hu_hu_hu_mus_False|98_98 (ssRNA)
RNA: GGGAGUUCUACAGUCCGACGAUCACGGUCCAUAGCCUGAAGAUCUACUUGCGGAUUCCAAUCUGAGUCAUAUAAAAUGACUACAUCAGCAGUUGCAAGAUUGAUGCCCAGACCACCAGCACGUGUGCUUAGCAUAAAUACAAACAACAGAGGAUUGAGCAUCA
B2: chr5:64741823:64741824:+_ENSMUSG00000029174_ENSMUST00000119756|mus_mus|motif|central (ssRNA)
RNA: GGGAGUUCUACAGUCCGACGAUCAAUAAAUAUGUCAGACCCCACAGCUACAGGUCCCACACUAGCAAUAACAGGGAAUCGGAAAACUGUGAUUUCCUUAUGAAACAUUUACCUGUGACUUGAAAGGGUAAGCAAAAACCAUACCAACAGAGGAUUGAGCAUCA
B3: chr16:94664741:94664742:+_ENSMUSG00000040785_ENSMUST00000117648|mus_hu|mus_mus_mus_hu_False|1_98 (ssRNA)
RNA: GGGAGUUCUACAGUCCGACGAUCUGGUACUGAUCUUUGCAUUGGAUAUUCAGGAGAAAGGCUGGCCAAGGGUGUAUAUAUGCUGGUGUACUGGGGCAAACCUGGUAACACGUUUAUGUAUGCUGGCGGUGUCUGGGUGCCAAACAACAGAGGAUUGAGCAUCA
B4: chr1:44133529:44133530:+_ENSG00000066135_ENST00000372396|hu_mus|FALSE|FALSE (ssRNA)
RNA: GGGAGUUCUACAGUCCGACGAUCGAACUCGGCUGCUUCCGGUGUGGGCAGAGUGUGGUCAAUAACCAUGCUGUCCUUCCCAGCUUUCCAAAGUUUGUAGCGUUCCGGCUGGAACCUCCUCACGAACACGUCCAUGGAGAUCUUCAACAGAGGAUUGAGCAUCA
B5: chr10:75008345:75008346:-_ENSG00000213551_ENST00000372950|hu_hu|motif|central (ssRNA)
RNA: GGGAGUUCUACAGUCCGACGAUCCUAUAUCUUAGUCACACACCAGAGUUAAGCCAUCUGUCUUUGCUCAUUUUUCCCUCGGUGGACAACAUAAUAUGUUGGGAAGGGCUUUCCAGGAGGGCAUAACCGGGAGAUGAAUCUUACCAACAGAGGAUUGAGCAUCA
B6: chr1:225611761:225611762:-_ENSG00000143815_ENST00000272163|hu_mus|hu_hu_hu_mus_True|8_88 (ssRNA)
RNA: GGGAGUUCUACAGUCCGACGAUCCCAGGCCAUCGGCCUCUGACCACUUCACCAUCGACAAACUUCCUACUUGGCAUUUUCUAAAAUUAGUCUGGCCGCGCUCCGGCGGGAACUCCAGCCACUCCAGGGAGAAUAGUAGCAGCCCAACAGAGGAUUGAGCAUCA
B7: chr2:179515052:179515053:+_ENSMUSG00000000305_ENSMUST00000000314|mus_hu|FALSE|FALSE (ssRNA)
RNA: GGGAGUUCUACAGUCCGACGAUCGCUGUCCCAUGCAGUCACCGUGAACGCCACCUGCUCGGAGGGGACCUGCAGCUCCCGGGUGGCGAAGACUGUCCCAUCUGCCCCAACUUUGAAGUCCAUGCUGUUGGUCUCAUAUUGUGUCAACAGAGGAUUGAGCAUCA
B8: chr3:169711627:169711628:+_ENSG00000008952_ENST00000337002|hu_hu|motif|central (ssRNA)
RNA: GGGAGUUCUACAGUCCGACGAUCUAAAAACAUACCCUUACAUGGUCUUAAUUUUAUGAAUUUAAGUGUUGAGAAAUAUCGGAAUAAUAAGUAACAAUUAAAAUAAAAUGUUUUAUUUGUAAAUUAUGUACAGAAUACACUUUACAACAGAGGAUUGAGCAUCA
B9: chr11:99246628:99246629:-_ENSMUSG00000019761_ENSMUST00000103131|mus_mus|FALSE|FALSE (ssRNA)
RNA: GGGAGUUCUACAGUCCGACGAUCAUAGUUUGCAUCAGUAAGAAAGUUUAUUGAAAUUUAUUAGUAAAUGAGAAAUUAAUAAGUAAGUGAGAAAGUUUUCUUCUUUUUUCUCCACAAAAGAACACUUUCUGAUAGAUGAAAAGACAACAGAGGAUUGAGCAUCA
B10: chr6:13577978:13577979:-_ENSMUSG00000042742_ENSMUST00000045235|mus_hu|FALSE|FALSE (ssRNA)
RNA: GGGAGUUCUACAGUCCGACGAUCAAAAAGAAUUAUCACCAAUUACAAAAAGUUCAGUAAAUAUUGGAUCAUCAGACAAAAAAGGAACAUAAAAUGACUUUCUGUAACAUCACAAUUUUAGUUAGAAAAAAGAAAAAGAUAAGUCAACAGAGGAUUGAGCAUCA
B11: 13037762_13037882_4555_3pUTR_ENSMUSG00000029571_ENSMUST00000031556|mouse|control|control (ssRNA)
RNA: GGGAGUUCUACAGUCCGACGAUCUAAAAGGUACUCCUAUUUUAAAAACAUAUGAAUGAAACUAUCUUCUAAAAUAAGACGCAAUGUGUUAACAACCAGUUGAUUUAAGCACUUUAAAAGGCAGAAUGGAAAAGUCGGCACACCCAACAGAGGAUUGAGCAUCA
B12: chr11:31834330:31834331:+_ENSMUSG00000020300_ENSMUST00000109412|mus_mus|FALSE|FALSE (ssRNA)
RNA: GGGAGUUCUACAGUCCGACGAUCAUAAAGUUCAGAGUAAUAGAUAAUCAUUGUUUAUGCCCUGUAAAGAAGUGGAACCAAAUCAUCUGUAAACACGCUUGUCACACAAUCACAAGUAAAUAUUAGCAGAAUAACAAUUUCUUACAACAGAGGAUUGAGCAUCA
B13: chr4:95690885:95690886:+_ENSMUSG00000028572_ENSMUST00000156910|mus_mus|mus_mus_mus_hu_False|8_78 (ssRNA)
RNA: GGGAGUUCUACAGUCCGACGAUCUUUAGAAAAUGUUAAAUACCAUGCUAAAAUAUUGUAAUUUUAAUAUUUUAUUUUACCAGAAGUCACAGGCAAGCAGACACUACAAGAAUAUAUGAAAAUGAAACAACAGUGUAUAACUGUCAACAGAGGAUUGAGCAUCA
B14: chr19:15271055:15271056:-_ENSG00000074181_ENST00000263388|hu_mus|FALSE|FALSE (ssRNA)
RNA: GGGAGUUCUACAGUCCGACGAUCAUAUAUAUUUUGUAAAAAAUAAUAAUAAUAAUAAGUUUGUUUAAAUGAAUUUGUCUCUAUACAAAAUGUAAAAAAGAAAAAAAUAAUAACUCACUCUUGUCAGAGUGUGAGACAAUGAGACAACAGAGGAUUGAGCAUCA
B15: chr7:7676484:7676485:-_ENSG00000106399_ENST00000223129|hu_mus|FALSE|FALSE (ssRNA)
RNA: GGGAGUUCUACAGUCCGACGAUCAAGUAUCACUUUUAAAAAAAGUUUAUAAAAAGGCUUAGUUGUAAACUGUCAUAAUAGAUUUACAAAAAAAUAUAUAUAUAUAAAAGAACAAAUUAAAUAUUAGAAAUUAUAGGAGUCGCUCAACAGAGGAUUGAGCAUCA
B16: chr1:90180492:90180493:+_ENSG00000171488_ENST00000370454|hu_hu|motif|central (ssRNA)
RNA: GGGAGUUCUACAGUCCGACGAUCUUUCAUUUGCUCCCGGACGUCAGAAGGCAGAGUUUCAAACAGAGCAUCUUCGGCAACGGAACCAGCUCGCUUCAGAGCCCGACAGUCACCCAGUUCAGGAGGGAGGAUUUCAAAGUGAUUCAACAGAGGAUUGAGCAUCA
B17: chr1:39494447:39494448:+_ENSG00000168653_ENST00000372967|hu_mus|hu_hu_hu_mus_False|38_58 (ssRNA)
RNA: GGGAGUUCUACAGUCCGACGAUCGCACCGAGCGGCGUUCUUAUAGGGCUGUUCUGCGCUUAGGAACAUAAAGUGCCGAUCUAUGUUGAUGCCCAGCCUUUUCUGGAUGUCAAGGAAAGGCAUGGCUCUGCAGUGCCCUUGUCACAACAGAGGAUUGAGCAUCA
B18: 131003253_131003911_1761_CDS_ENSMUSG00000068267_ENSMUST00000089510|mouse|control|control (ssRNA)
RNA: GGGAGUUCUACAGUCCGACGAUCCAAGGGCCAAAGACUGGGCCAGAGAAAGGGAUCUGGGGAGGUGGAAAGCAGGCAGAGGCAGGCUCGGUUCUUCCUAGUCACGUGGACCAGAUCGUGUUCCAAAUGAAGGAUGUGACUCUGCAACAGAGGAUUGAGCAUCA
B19: chr7:7679991:7679992:-_ENSG00000106399_ENST00000396682|hu_hu|hu_hu_hu_mus_False|48_58 (ssRNA)
RNA: GGGAGUUCUACAGUCCGACGAUCUGGGAUGAAUCUUUUCCAGCUUCCCCACGAAGCACACGGGCCGGUCGAUAUACUGAGCUAGCAUGCCGGCGUUGACGCGCGCUUUGGGGAGCUGCAUUAUGUCCUCCAUGAUUCUGCCGCCAACAGAGGAUUGAGCAUCA
B20: chr7:75932113:75932114:+_ENSG00000106211_ENST00000248553|hu_hu|hu_hu_hu_mus_False|38_78 (ssRNA)
RNA: GGGAGUUCUACAGUCCGACGAUCCUGCGACCACUCAUCGGGCAACCGGGGCACCCCGAAGGCCUGGUCGAAGAGGCGGCUGUGUGCAGGGUACCAGCGGAAGGGGUGUUCCCAGCUCGGGCUCCGCAGCAGCGAGAAGGGCACCAACAGAGGAUUGAGCAUCA
B21: chr12:3264740:3264741:-_ENSMUSG00000020671_ENSMUST00000021001|mus_mus|FALSE|FALSE (ssRNA)
RNA: GGGAGUUCUACAGUCCGACGAUCCCAUAUCUGUAGCUUGAUCUUCUUUCCUUGUAGUUCCACUGUUUUGAUCUUAAAGUCUAUUCCUAUGGUGGAAAUAAAGGUGGUAUUGAAGGCAUCGUCCGAAAAACGAAAAAGGACGCACAACAGAGGAUUGAGCAUCA
B22: chr7:92085846:92085847:+_ENSG00000157259_ENST00000287957|hu_mus|FALSE|FALSE (ssRNA)
RNA: GGGAGUUCUACAGUCCGACGAUCGUUAAAACUGAGGCUUUAUACCUGCGAAGUAAGUAUGUCCCAGGUUUGGUUUUGUAACUACAAGUGGUUGGCAACUGUUUCCUUAAUAGUUAUCGCAGGAGUAGGUCCAACGUGAGUCCACAACAGAGGAUUGAGCAUCA

The results in this text go back to article PMC12136788.

The full ranking holds about 24,000 sequences; the median of “enrichment r” is about 0.99, and the highest 2% start at about 3.7. This excerpt belongs to a sample that is enriched for the highest values.

The test has as its target T1, UNK ZnF1-3 (human, UniProt Q9C0B0 31-174).
T1 sequence: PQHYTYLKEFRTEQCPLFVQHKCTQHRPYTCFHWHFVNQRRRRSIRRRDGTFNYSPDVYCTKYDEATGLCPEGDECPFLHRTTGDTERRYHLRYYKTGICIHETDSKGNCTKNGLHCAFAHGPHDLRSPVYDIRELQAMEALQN
The test can be described thus: nsRBNS (natural sequence RNA bind-n-seq); RBNS binding buffer (assumed for nsRBNS): 25 mM Tris pH 7.5, 150 mM KCl, 3 mM MgCl2, 0.01% Triton X-100, 500 ug/ml BSA, 20 U/ml SUPERase-In, 4 C; UNK is unkempt and MSI1 is Musashi-1; names of the RNAs are library labels; protein concentration not given here; high values mean tight binding.
For B1, the binding signal is 1.14 enrichment R.

In turn, B2 gave a binding signal of 1.44 enrichment R. On to B3, for which the binding signal was 0.999 enrichment R. As to B4, the binding signal came out at 0.602 enrichment R.

Regarding B5, the binding signal stood at 1.77 enrichment R.

For B6, the binding signal was determined as 1.19 enrichment R. On to B7, for which the binding signal was 0.755 enrichment R. As for B8, the binding signal was 5.94 enrichment R.

In turn, B9 displayed a binding signal of 19.7 enrichment R.

Molecule B10 had a binding signal of 3.59 enrichment R. Turning to B11, the binding signal was found to be 1.37 enrichment R. Molecule B12 came in with a binding signal of 0.945 enrichment R. To B13 belongs 1.97 enrichment R; to B14, 4.58 enrichment R. For B15, the binding signal was 21.9 enrichment R. As for B16, the figure is 3.35 enrichment R; as for B17, 0.477 enrichment R. B18 displayed a binding signal of 1.29 enrichment R. As for B19, the figure is 0.406 enrichment R; as for B20, 0.969 enrichment R. To B21 belongs 1.8 enrichment R; to B22, 0.838 enrichment R.
